# Measured values: PubChem BioAssay (NCATS)
# Unmarked numbers belong to inactive results. Inconclusive results are not listed. A call without a number means that no potency is given here. The source made the active and inactive calls. The call rests on the fitted dose curve; in most records, active means well fitted curve in the direction sought with a large enough effect; inconclusive means small, poorly fitted or top-dose-only effect, or another doubt; inactive means no such curve, though single readings can be large; an effect the other way counts as inactive or inconclusive.
# Assays:
# [1] = qHTS assay for measurement of the activity of small molecule inhibitors on Zika virus induced Caspase-3 activity in human iPSC derived neural progenitor cells (hNPCs) (AID 1224857); further: nearly all actives have a fitted effect of over 65% in size
# In short: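 After overnight (16–20 h) culture at 350 cells/well, hNPCs get compound, then ZIKV 2 FFU/cell one hour later. Six hours on, Caspase-Glo 3/7 is added and luminescence measured.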
# [2] = qHTS assay for measurement of the activity of small molecule inhibitors on Zika virus induced Caspase-3 activity in human astrocytoma cells (AID 1224859)
# In short: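 Inhibition of Zika-induced caspase-3/7 activity: SNB-19 cells, 1 h compound pretreatment, ZIKV 2 FFU/cell for 6 h at 37 C, Caspase-Glo luminescence read-out.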
# [3] = NS1 protein of Zika virus - qHTS assay to identify small molecule inhibitors in human HEK 293 cells (AID 1347053); further: series mostly up to about 46 µM; nearly all actives have a fitted effect of over 55% in size
# In short: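 HEK 293 cells pretreated with compound for 1 h, then infected with ZIKV MR766 (MOI 0.5) for 24 h at 37 C. NS1 detected by TR-FRET with two anti-NS1 antibodies; normalized to uninfected (0%) and infected (100%) wells.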
# [4] = qHTS of pediatric cancer cell lines to identify multiple opportunities for drug repurposing: Primary screen for TC32 cells (AID 1347089); further: nearly all actives have a fitted effect of over 60% in size
# In short: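 Luminescent ATP read-out (CellTiter-Glo) of metabolically active TC32 cells after 48 h exposure. Concentration-response curves came from 11-point (MIPE, 0.78 nM–46 µM) or 8-point (NPC, 0.59 nM–46 µM) primary titrations; follow-up used 11 points.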
# [5] = qHTS of pediatric cancer cell lines to identify multiple opportunities for drug repurposing: Primary screen for DAOY cells (AID 1347090); further: series mostly up to about 46 µM; nearly all actives have a fitted effect of over 55% in size
# In short: (§1)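 Eight- or eleven-point concentration series, 48 h treatment at 37 degrees C in growth media; readout CellTiter-Glo luminescence. Potency and efficacy were taken from the concentration-response curves.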
# [6] = qHTS of pediatric cancer cell lines to identify multiple opportunities for drug repurposing: Primary screen for SJ-GBM2 cells (AID 1347091)
# In short: as §1
# [7] = qHTS of pediatric cancer cell lines to identify multiple opportunities for drug repurposing: Primary screen for SK-N-MC cells (AID 1347093); further: potency means the concentration at half of the fitted maximal effect
# In short: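 Metabolically active cells were quantified by ATP-dependent luminescence (CellTiter-Glo, 15 min at room temperature) following 48 h treatment. Cells had been plated at 500-1,000 per well and settled for 5 h beforehand.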
# [8] = qHTS of pediatric cancer cell lines to identify multiple opportunities for drug repurposing: Primary screen for BT-37 cells (AID 1347094); further: series mostly up to about 57 µM
# In short: (§2)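 Plated cells (500-1,000 per well, growth media) were allowed to settle for 5 hours, treated with compound dilutions for 48 hours, then lysed with CellTiter-Glo for 15 min at room temperature before luminescence reading.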
# [9] = qHTS of pediatric cancer cell lines to identify multiple opportunities for drug repurposing: Primary screen for NB-EBc1 cells (AID 1347095)
# In short: as §2
# [10] = qHTS of pediatric cancer cell lines to identify multiple opportunities for drug repurposing: Primary screen for U-2 OS cells (AID 1347096); further: nearly all actives have a fitted effect of over 50% in size
# In short: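 Cells (500-1,000/well) in growth media were settled 5 h at 37 degrees C, then given compounds for 48 h. Viability was read as CellTiter-Glo luminescence. Primary runs used MIPE at 11 points (0.78 nM-46 µM) and NPC at 8 points (0.59 nM-46 µM); follow-ups used 11 points.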
# [11] = qHTS of pediatric cancer cell lines to identify multiple opportunities for drug repurposing: Primary screen for A673 cells (AID 1347092); further: nearly all actives have a fitted effect of over 45% in size
# In short: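 Cell viability of A673 measured by CellTiter-Glo ATP luminescence after 48 hours compound exposure. Dilution series spanned 0.78 nM to 46 µM (MIPE, 11-point) or 0.59 nM to 46 µM (NPC, 8-point); bortezomib 2.3 uM positive control.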
Compound,Potency [1],outcome [2],Potency [3],Potency [4],Potency [5],Potency [6],Potency [7],Potency [8],Potency [9],Potency [10],Potency [11]
COCCOCC(OC)OC,inactive,inactive,inactive,inactive,inactive,inactive,inactive,inactive,inactive,inactive,–
O=C(c1cc(O)c(O)c(O)c1)c1ccc(O)c(O)c1O,inactive,inactive,inactive,inactive,inactive,inactive,–,–,inactive,–,–
COCCc1ccc(OCC2CO2)cc1 (centres undefined),inactive,inactive,inactive,inactive,inactive,–,inactive,inactive,inactive,inactive,inactive
O=C1CC[C@H](C(=O)N2CCCCC2)N1,inactive,inactive,inactive,inactive,inactive,–,inactive,inactive,inactive,inactive,inactive
Nc1ncnc2nc[nH]c12,inactive,inactive,inactive,inactive,inactive,–,inactive,inactive,inactive,inactive,inactive
CC(=O)[C@@]1(O)CC[C@H]2[C@@H]3C[C@H](C)C4=CC(=O)CC[C@]4(C)[C@H]3CC[C@@]21C,inactive,inactive,inactive,inactive,inactive,inactive,–,inactive,inactive,inactive,inactive
CC1CCCCN1CCCOC(=O)c1ccc(OC2CCCCC2)cc1 (centres undefined),inactive,inactive,inactive,inactive,inactive,inactive,inactive,inactive,inactive,inactive,–
Nc1nc2ccccc2n1Cc1ccc(F)cc1,inactive,inactive,inactive,inactive,inactive,inactive,inactive,inactive,inactive,inactive,–
C#Cc1ccc(-c2ccccc2F)cc1,inactive,inactive,inactive,inactive,inactive,inactive,inactive,inactive,inactive,inactive,–
CN(C)CCOC1=Cc2ccccc2Sc2ccc(Cl)cc21,inactive,inactive,inactive,inactive,inactive,inactive,inactive,–,inactive,inactive,–
COc1cc2nc(Cl)nc(N)c2cc1OC,inactive,inactive,inactive,inactive,inactive,inactive,–,inactive,–,inactive,–
CCOC(=O)N1CCC(Nc2ccc(Cl)cc2N)CC1,inactive,inactive,inactive,inactive,inactive,inactive,10.6 µM (active),–,–,–,–
Cc1cccc(N(C)C(=S)Oc2ccc3c(c2)CCC3)c1,inactive,inactive,inactive,inactive,inactive,inactive,–,inactive,–,inactive,inactive
CCCCC(CC)CNC(=O)CC(C)OC(=O)CCC(=O)O (centres undefined),inactive,inactive,inactive,inactive,inactive,–,inactive,inactive,inactive,inactive,inactive
COC(=O)c1cc(Cl)ccc1OC,inactive,inactive,inactive,inactive,inactive,inactive,inactive,inactive,inactive,inactive,–
CO/N=C(\C(=O)O)c1csc(NC(=O)CCl)n1,inactive,inactive,inactive,inactive,inactive,inactive,inactive,inactive,inactive,inactive,–
CN1CCN(N)CC1,inactive,inactive,inactive,inactive,inactive,inactive,inactive,inactive,inactive,–,–
COC(=O)C1=C(C)NC(COC(N)=O)=C(C(=O)OC(C)C)C1c1cccc(Cl)c1Cl (centres undefined),inactive,inactive,inactive,inactive,inactive,inactive,–,–,–,inactive,inactive
CCC(C(=O)OCCN1CCOC(c2ccccc2)C1C)c1ccccc1 (centres undefined),inactive,inactive,inactive,inactive,inactive,–,inactive,inactive,inactive,–,inactive
CC(C)C[C@@H]1[C@H](c2ccccc2)OC(=O)N1CCCN1CCCCCC1,inactive,inactive,inactive,inactive,inactive,–,inactive,inactive,inactive,inactive,inactive
CCCc1ccc(OCC(=O)N2CCN(C(=O)COc3ccc(CCC)cc3OC)CC2)c(OC)c1,inactive,inactive,inactive,inactive,inactive,–,inactive,inactive,–,–,inactive
O=C1CC(c2ccc(Cl)cc2)CC(=O)N1,inactive,inactive,inactive,inactive,inactive,–,inactive,inactive,inactive,inactive,inactive
